PubChem BioAssay AID651658 (Broad Institute, 2012)
Out of some 340,000 compounds screened, about 5,100 (1.5%) were called active. Many of the other results were omitted from the sample, so actives are more common in it than they were. A number with no mark means an inactive call.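 The calls were made as follows: active = mean Tm shift, scaled 0 neutral to 100 positive control, at about 1.3% or above, every replicate too (limit read from the data); inconclusive = no clear call, values can overlap the other calls; inactive = the rest.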

target: Fibroblast growth factor 22 (Homo sapiens) (UniProt Q9HCT0); test: FGF22 ligand-induced thermal stabilization – biophysical, thermal shift, single point, FGF22 synaptogenesis inhibitor project, primary screen (AID 651658); settings: recombinant FGF22 thermal shift, SYPRO orange fluorescence; at 9.99 µM; hits give high values; percent of sucrose octasulfate shift, DMSO zero
Sequence (Q9HCT0 whole entry, looked up): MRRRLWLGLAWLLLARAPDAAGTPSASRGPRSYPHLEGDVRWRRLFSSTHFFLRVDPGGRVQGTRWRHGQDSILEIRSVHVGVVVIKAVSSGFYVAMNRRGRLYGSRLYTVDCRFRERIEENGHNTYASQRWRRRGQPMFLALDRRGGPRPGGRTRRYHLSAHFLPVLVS

| SMILES | activity (Tm shift, normalised) |
| --- | --- |
| O=C(C[C@H]1C[C@H]2c3cc(NC(=O)CC4CC4)ccc3O[C@H]2[C@H](CO)O1)NCc1ccccn1 | 0.96% |
| CC(=O)OC(COc1ccc(F)cc1)Cn1cnc2ccccc21 (stereo unspecified) | 43% (active) |
| Cc1cc([N+](=O)[O-])nn1CC(=O)Nc1ccc(Cc2ccncc2)cc1 | 43.3% (active) |
| O=C(c1ccncc1)N1C[C@H]2[C@@H](c3ccccc31)[C@H](CO)N2C(=O)Nc1ccc(F)cc1 | -0.662% |
| Cc1ccc(S(=O)(=O)Nc2ccc3c(c2)C(=O)N([C@H](C)CO)C[C@@H](C)[C@H](CN(C)S(=O)(=O)c2ccc(C)cc2)OCCCC[C@@H](C)O3)cc1 | 31.1% (active) |
| C[C@H]1CN([C@@H](C)CO)C(=O)Cc2cc(NS(=O)(=O)c3cn(C)cn3)ccc2O[C@@H]1CN(C)C(=O)Nc1ccc2c(c1)OCO2 | -0.296% |
| N#C[C@@H]1[C@@H](c2ccc(-c3cccnc3)cc2)[C@H](CO)N1C(=O)Nc1ccc(F)cc1 | 0.238% |
| O=C(NCC[C@H]1CC[C@@H](NC(=O)c2cnccn2)[C@H](CO)O1)Nc1ccc(Cl)cc1 | 0.223% |
| O=C1/C(=C/c2ccc3c(c2)OCO3)CCC/C1=C\c1ccc2c(c1)OCO2 | 26.1% (active) |
| COC(=O)[C@]1(C)N[C@H](CN(C)C(=O)c2ccc(C(C)(C)C)cc2)[C@@H]2C(=O)N(C)C(=O)[C@@H]21 | 0.232% |
| O=C(C[C@H]1CC[C@H](NC(=O)C2CCC2)[C@@H](CO)O1)NCCCN1CCOCC1 | 0.216% |
| CCCNC(=O)C[C@@H]1C[C@H]2c3cc(NC(=O)Nc4ccccc4F)ccc3O[C@H]2[C@H](CO)O1 | -0.607% |
| Cc1ccc(NC(=O)O/N=C/c2cccc([N+](=O)[O-])c2)cc1 | 1.7% (active) |
| N#C[C@@H]1[C@H](c2ccccc2)[C@H](CO)N1C(=O)CN1CCOCC1 | 0.041% |
| COc1ccc2c3c(n(C)c2c1)[C@@H](CO)N(C(=O)Nc1ccccc1F)CC31CCN(C(=O)c2ccccc2F)CC1 | -0.032% |
| COc1ccccc1-c1cnc2c(c1)C(=O)N([C@@H](C)CO)C[C@@H](C)[C@@H](CN(C)C(=O)c1cccnc1)O2 | -0.285% |
| CC(C)(C)N1C(=O)c2c(C(=O)OCc3ccccc3)[nH]c(-c3ccccc3)c2C1=O | 2.17% (active) |
| CC(=O)Nc1ccc(S(=O)(=O)N(CCc2ccccc2)CC(=O)N/N=C/c2ccc(C(=O)O)cc2)cc1 | 1.76% (active) |
| CCC1(C)COC(c2ccc(OC)c(OC)c2)OC1 (stereo unspecified) | -0.154% |
| Cc1cc(C)cc(N2C(=O)CSC2c2cccc([N+](=O)[O-])c2)c1 (stereo unspecified) | -0.058% |
| COc1ccc(-c2cc(C(=O)NC(Cc3c[nH]c4ccccc34)C(=O)O)c(C)o2)cc1OC (stereo unspecified) | 1.25% |
| O=C(C[C@H]1C[C@H]2c3cc(NC(=O)C4CCOCC4)ccc3O[C@H]2[C@@H](CO)O1)NCCN1CCCCC1 | 0.018% |
| CCCCN1CC(N2CCN(Cc3cccc(C)c3)CC2)CS1(=O)=O (stereo unspecified) | 1.92% (active) |
| Cc1ccccc1S(=O)(=O)N[C@H]1CC[C@@H](CCn2cc(Cc3ccccc3)nn2)O[C@H]1CO | -0.039% |
| C[C@H]1CCCCO[C@@H](CN(C)C(=O)Cc2ccccc2)[C@@H](C)CN([C@@H](C)CO)C(=O)c2cc(NC(=O)c3ccccc3)ccc2O1 | -0.058% |
| CCC(=O)N(C)C[C@@H]1Oc2ncc(C#Cc3cccnc3)cc2C(=O)N([C@@H](C)CO)C[C@@H]1C | 0.101% |

| SMILES | activity (Tm shift, normalised) |
| --- | --- |
| COc1ccccc1NC(=O)CN(c1ccccc1OC)S(=O)(=O)c1ccccc1 | -0.013% |
| CC(=O)NC[C@@H]1[C@@H](c2ccccc2)[C@@H](CO)N1C(=O)Cc1cccnc1 | 1.29% (active) |
| O=C(C[C@H]1C=C[C@H](NC(=O)CC2CC2)[C@H](CO)O1)NCc1ccc(Cl)cc1 | -0.113% |
| COc1ccc2c3c([nH]c2c1)[C@@H](CO)NCC31CN(S(=O)(=O)c2cccs2)C1 | 0.072% |
| Cc1ccc(C(=O)NNC(=O)CSc2nnc3ccccn23)cc1 | -0.076% |
| CC1(C)CC(=O)C(C2c3ccccc3S(=O)(=O)c3ccccc32)C(=O)C1 | 42.9% (active) |
| CN(C)C(=O)c1ccc(-c2ccc([C@@H]3[C@H](C#N)N(C(=O)C4CC4)[C@H]3CO)cc2)cc1 | 0.09% |
| CC[C@@]1(C(=O)OC)N[C@H](CN(C)C(C)=O)[C@@H]2C(=O)N(C)C(=O)[C@@H]21 | 43.4% (active) |
| COc1ccc(C(C(=O)NC(C)(C)C)N(Cc2ccc(F)cc2)C(=O)CCC(=O)Nc2cc(C)on2)cc1 (stereo unspecified) | -0.347% |
| O=C(C[C@H]1CC[C@@H](NC(=O)Nc2ccc(F)cc2)[C@@H](CO)O1)NCCN1CCCC1 | -0.13% |
| O=C(C[C@H]1C[C@@H]2c3cc(NC(=O)c4ccc5c(c4)OCO5)ccc3O[C@@H]2[C@@H](CO)O1)NCc1cccnc1 | -0.297% |
| COc1cccc(S(=O)(=O)N[C@H]2C=C[C@H](CC(=O)NCc3ccc(Cl)cc3)O[C@@H]2CO)c1 | 0.005% |
| C[C@H]1CN([C@@H](C)CO)C(=O)c2cc(NC(=O)Cc3cn(C)c4ccccc34)ccc2O[C@@H]1CN(C)Cc1ccc(Cl)c(Cl)c1 | 0.161% |
| Cc1ccc(NNC(=O)c2cccs2)cc1Cl | -0.036% |
| COc1ccccc1/C=C/CN1CCC(CO)(Cc2ccccc2)CC1 | 43.2% (active) |
| COc1cc(NC(=O)c2ccc3c(c2)OCO3)ccc1NC(=O)c1cccs1 | 1.67% (active) |
| Cc1nn(-c2ccccc2)c(C)c1NC(=O)COC(=O)c1cc(Cl)ccc1O | -0.058% |
| COCCNC(=O)C[C@H]1C=C[C@@H](NS(=O)(=O)c2ccc(C)cc2)[C@@H](CO)O1 | -0.463% |
| COc1ccc2c3c(n(C)c2c1)[C@@H](CO)N(C(=O)Nc1ccc(F)cc1)CC31CCN(C(=O)c2cccnc2)CC1 | -0.306% |
| CC(C)NC(=O)Nc1ccc2c(c1)C(=O)N([C@H](C)CO)C[C@H](C)[C@H](CN(C)C(=O)CCC(F)(F)F)OCCCC[C@H](C)O2 | -0.429% |
| C[C@@H]1CN([C@H](C)CO)C(=O)c2cc(C3=CCCC3)cnc2O[C@@H]1CN(C)C(=O)Nc1ccc(F)cc1 | -0.106% |
| CO[C@H]1CN(C)C(=O)c2cc(NC(=O)c3nc4ccccc4s3)ccc2OC[C@H](C)N(Cc2cccnc2)C[C@@H]1C | -0.365% |
| COc1cc(Cl)c(C)cc1NC(=O)CN1CCCCCC1 | -0.091% |
| Cc1cc(Cl)ccc1OCCCC(=O)Nc1cccc(-n2cnnn2)c1 | 0.032% |
| O=C(NCc1cccnc1)C(=O)Nc1nc(-c2ccccc2)cs1 | 0.205% |
| Cc1ccc(S(=O)(=O)N2C[C@@H](O)COC[C@@H]3O[C@H](CC(=O)NCCCN(C)C)CC[C@H]32)cc1 | 0.016% |

| SMILES | activity (Tm shift, normalised) |
| --- | --- |
| N#C[C@@H]1[C@@H](c2ccccc2)[C@H](CO)N1C(=O)c1cc(Cl)cc(Cl)c1 | -0.051% |
| COc1cc(C(=O)Nn2c(CC(C)C)nc3ccccc3c2=O)cc(OC)c1OC | 0.375% |
| O=[N+]([O-])c1ccc(N2CCN(CC(O)COc3ccccc3)CC2)cc1 (stereo unspecified) | 43.9% (active) |
| COc1ccc(CNC(=O)C2CCN(S(=O)(=O)c3ccc(SC)cc3)CC2)cc1 | -0.235% |
| COC(=O)[C@@H]1[C@@H](CO)[C@@H]2Cn3c(ccc(-c4ccccc4)c3=O)[C@@H]2N1C(=O)C1CC1 | -0.013% |
| C[C@H]1CCCCO[C@@H](CN(C)Cc2ccccc2)[C@@H](C)CN([C@@H](C)CO)C(=O)c2cc(NC(=O)CCCN(C)C)ccc2O1 | -0.026% |
| O=C(CN1CCOCC1)NC[C@@H]1N[C@@H](CO)[C@@H]1c1ccc(-c2ccccc2)cc1 | 0.456% |
| S=C(Nc1ccc(Br)cc1Cl)N1CCC2(CC1)OCCO2 | 43.8% (active) |
| CCN1CCN(C(=O)CSc2ccc(C)cc2)CC1 | -0.037% |
| CCc1nnc(NS(=O)(=O)c2ccc(NC(=S)NC(=O)c3cccs3)cc2)s1 | 0.364% |
| O=C(C[C@H]1C=C[C@H](NC(=O)Nc2cc(F)ccc2F)[C@H](CO)O1)Nc1ccccc1 | 0.041% |
| CC(C)c1ccc(S(=O)(=O)NC2CCCC2)cc1 | 0.004% |
| COc1ccccc1NC(=O)N1C[C@@H](O)COC[C@H]2O[C@@H](CC(=O)NCc3ccccc3)CC[C@@H]21 | -0.018% |
| Cc1ccc(S(=O)(=O)N(C)C[C@@H]2OCCCC[C@@H](C)Oc3ccc(NS(=O)(=O)c4ccc(F)cc4)cc3C(=O)N([C@H](C)CO)C[C@H]2C)cc1 | -0.311% |
| CO[C@@H]1CN(C)C(=O)c2cc(NS(=O)(=O)c3cccc(F)c3)ccc2OC[C@@H](C)NC[C@@H]1C | -0.14% |
| NS(=O)(=O)c1ccc(NC(=O)COC(=O)c2c3c(nc4ccccc24)/C(=C\c2ccc4c(c2)OCO4)CCC3)cc1 | -0.081% |
| Cc1cccc(CN2CCN(C3CN(Cc4ccccc4)S(=O)(=O)C3)CC2)c1 (stereo unspecified) | -0.158% |
| Cc1nnc(SC(C(=O)c2ccccc2)c2ccccc2)[nH]c1=O (stereo unspecified) | 0.339% |
| CN1C(=O)c2cc(NC(=O)c3cnccn3)ccc2OC[C@H]2O[C@@H](CC(=O)NCC3CCCCC3)CC[C@@H]21 | -0.186% |
| Cc1cnc(C(=O)OCC(=O)NCCCc2ccccc2)cn1 | 0.133% |
| COCC(=O)Nc1ccc2c(c1)OC[C@H](C)N(C(=O)COC)C[C@@H](C)[C@H](OC)CN(C)C2=O | 0.165% |
| CN(C)CCNC(=O)Cc1ccc([N+](=O)[O-])cc1 | 0.505% |
| O=C(NCC1CCCCC1)NCC1CCCCC1 | 0.197% |
| CO[C@@H]1CN(C)C(=O)c2cc(NS(=O)(=O)CC(F)(F)F)ccc2OC[C@H](C)N(C)C[C@H]1C | -0.229% |
